{"source": "PubChem BioAssay AID623911", "about": "(Vanderbilt High Throughput Screening Facility, 2012)", "note": "Out of some 2,100 compounds screened, about 770 (37%) were called active. This is one part of the list. Unmarked numbers belong to inactive results.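 The calls were made as follows: active = by-eye trace score of 1 for enhancers or -1 for inhibitors, so actives lie on both sides (some results past the limit were not filed as active); inactive = score 0, or 3 fluorescent, or 4 baseline rise.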"}
{"target": "G protein-activated inward rectifier potassium channel 2 (Homo sapiens) + G protein-activated inward rectifier potassium channel 1 (Homo sapiens) (UniProt P48051+P48549)", "sequence (P48051 whole entry, looked up)": "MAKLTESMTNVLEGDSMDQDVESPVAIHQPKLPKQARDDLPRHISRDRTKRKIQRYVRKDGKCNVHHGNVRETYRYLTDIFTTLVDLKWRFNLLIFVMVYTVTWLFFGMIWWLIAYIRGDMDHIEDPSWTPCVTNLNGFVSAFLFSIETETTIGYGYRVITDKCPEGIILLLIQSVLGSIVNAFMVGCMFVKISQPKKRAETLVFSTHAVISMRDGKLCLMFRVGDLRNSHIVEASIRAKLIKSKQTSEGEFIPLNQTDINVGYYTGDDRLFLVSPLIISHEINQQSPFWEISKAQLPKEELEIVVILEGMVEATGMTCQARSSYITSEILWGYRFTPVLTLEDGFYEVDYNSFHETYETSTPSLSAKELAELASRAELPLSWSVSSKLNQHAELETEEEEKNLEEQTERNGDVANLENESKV", "sequence (P48549 whole entry, looked up)": "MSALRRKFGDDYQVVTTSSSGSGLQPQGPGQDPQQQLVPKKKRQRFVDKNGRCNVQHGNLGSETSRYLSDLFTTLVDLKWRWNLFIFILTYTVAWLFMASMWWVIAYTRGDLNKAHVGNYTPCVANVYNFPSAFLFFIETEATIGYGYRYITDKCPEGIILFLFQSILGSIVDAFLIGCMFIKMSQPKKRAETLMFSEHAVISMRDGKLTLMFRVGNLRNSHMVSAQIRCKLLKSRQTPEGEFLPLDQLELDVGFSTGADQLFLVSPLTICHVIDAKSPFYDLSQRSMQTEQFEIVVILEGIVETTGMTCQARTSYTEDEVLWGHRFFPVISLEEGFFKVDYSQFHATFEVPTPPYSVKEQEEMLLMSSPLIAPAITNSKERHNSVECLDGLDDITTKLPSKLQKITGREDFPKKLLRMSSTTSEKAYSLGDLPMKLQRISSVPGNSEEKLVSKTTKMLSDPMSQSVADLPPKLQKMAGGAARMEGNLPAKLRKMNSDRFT", "experiment": "GIRK1/2 thallium flux modulators, retest, confirmation, cell-based, HEK293 rmGlu8/hGIRK1/2, FluoZin-2 (AID 623911)", "conditions": "HEK293 rmGlu8/hGIRK1/2, thallium flux FluoZin-2; actives lie on both sides; glutamate co-added at its EC20 level"}
{"smiles": "Cn1c(=O)cc(OCCCC(=O)NCc2ccc3c(c2)OCO3)c2ccccc21", "manual score": 0}
{"smiles": "CCCCn1c(O)c(N=Nc2ccccn2)c2ccccc21", "manual score": 0}
{"smiles": "CC1CCCCC1n1c(=S)[nH]c2ccccc2c1=O", "note": "(stereo not drawn)", "manual score": "1 (active)"}
{"smiles": "CC(C)CCn1c(S(=O)(=O)O)nc2ccccc21", "manual score": 0}
{"smiles": "Clc1ccc2c(c1)-c1nnc(Br)n1-c1ccccc1S2", "manual score": "-1 (active)"}
{"smiles": "COc1ccc(-c2c3c(=O)n(C)c(=O)n(C)c3cn2-c2ccccc2)cc1", "manual score": 0}
{"smiles": "Cc1csc(NC(=S)Nc2cccc(Cl)c2)n1", "manual score": "1 (active)"}
{"smiles": "CCC(=O)Oc1oc(-c2ccccc2)nc1C=Nc1ccccc1OC", "manual score": 0}
{"smiles": "CCCN(CCC)C(=O)CSc1nc2ccccc2c(=O)n1C1CCCC1", "manual score": "-1 (active)"}
{"smiles": "O=C(NCc1ccccc1)C(=O)Nc1nc(C23CC4CC(CC(C4)C2)C3)cs1", "manual score": 0}
{"smiles": "COc1ccccc1-c1ccc(NC2CCCC2)nn1", "manual score": 0}
{"smiles": "COc1ccccc1OCC(=O)Nc1sc2c(c1C(=O)NCC1CCCO1)CCC2", "note": "(stereo not drawn)", "manual score": 0}
{"smiles": "CCOc1ccc(NC(=O)Nc2cccs2)cc1", "manual score": "1 (active)"}
{"smiles": "CCOC(=O)c1sc(NC(=S)NC(=O)c2ccco2)nc1C", "manual score": "1 (active)"}
{"smiles": "O=C(/C=C/c1ccccc1)NC(NC(=S)Nc1cccc(O)c1)C(Cl)(Cl)Cl", "note": "(stereo not drawn)", "manual score": 3}
{"smiles": "COc1ccccc1C(=O)N1c2ccccc2Sc2ccccc21", "manual score": "-1 (active)"}
{"smiles": "COc1ccc(-c2nnc3sc(C4CCCCC4)nn23)cc1OC", "manual score": 0}
{"smiles": "COC(=O)c1sccc1NC(=O)CSc1ccccc1NS(=O)(=O)c1ccccc1Cl", "manual score": 0}
{"smiles": "Cc1cccc(N=C2NC(=O)/C(=C/C=C/c3ccco3)S2)c1C", "manual score": "1 (active)"}
{"smiles": "CCC1(C)Cc2c(sc3[nH]c(=S)n(Cc4ccccc4)c(=O)c23)CO1", "note": "(stereo not drawn)", "manual score": "1 (active)"}
{"smiles": "COc1ccccc1CNC(=O)c1c(N)n(CCCN2CCOCC2)c2nc3ccccc3nc12", "manual score": 0}
{"smiles": "CC1Cc2ccccc2N1C(=S)NC(=O)c1ccc(Cl)cc1Cl", "note": "(stereo not drawn)", "manual score": "1 (active)"}
{"smiles": "Cc1ccc(-c2n[nH]c(=S)n2/N=C/c2ccc(C)s2)cc1", "manual score": 0}
{"smiles": "C/C(=N\\NC(N)=S)c1ccc(Cl)s1", "manual score": 0}
{"smiles": "S=C(Nc1ccc(Cl)cc1)c1nc2ccccc2[nH]1", "manual score": "1 (active)"}
{"smiles": "COc1ccccc1OCC(O)Cn1c(=N)n(Cc2ccccc2)c2ccccc21", "note": "(stereo not drawn)", "manual score": "-1 (active)"}
{"smiles": "O=C(NC(=S)N1CCN(Cc2ccccc2)CC1)c1ccccc1", "manual score": "1 (active)"}
{"smiles": "O=C(NNC(=O)c1cccnc1SCc1cccc([N+](=O)[O-])c1)c1cccnc1", "manual score": 0}
{"smiles": "CCN(CC)C(=O)CSc1nnc(NC(=O)CCc2ccccc2)s1", "manual score": 0}
{"smiles": "CCOC(=O)c1sc2ncnc(NCc3ccco3)c2c1C", "manual score": "1 (active)"}
{"smiles": "COc1ccc(CCC(=O)NCc2cnn(C)c2)cc1", "manual score": 0}
{"smiles": "CSC1=N/C(=C\\c2ccc(Br)o2)C(=O)S1", "manual score": 0}
{"smiles": "CN(C)CCCOc1ccc(C(C)(C)c2ccccc2)cc1", "manual score": 0}
{"smiles": "COc1ccc(NC(=O)CSc2nc3ccccc3c(=O)n2CCCN2CCCCC2)c(OC)c1", "manual score": "-1 (active)"}
{"smiles": "CC(C)n1c(NCc2c[nH]c3ccccc23)nc2ccccc21", "manual score": "-1 (active)"}
{"smiles": "OCCCN=c1cc(-c2ccccc2)oc2ccc(Cl)cc12", "manual score": "-1 (active)"}
{"smiles": "CCCCc1ccc(NC(=S)Nc2cccnc2)cc1", "manual score": "1 (active)"}
{"smiles": "CCCN(CCC)C(=S)NC(=O)c1ccc(-c2ccccc2)cc1", "manual score": "1 (active)"}
{"smiles": "Cc1cccc(/C=c2\\s/c(=C\\C(=O)C(C)(C)C)[nH]c2=O)c1", "manual score": 0}
{"smiles": "CCC1c2ccc(C)n2CCN1C(=O)Nc1ccccc1C(=O)OC", "note": "(stereo not drawn)", "manual score": 0}
{"smiles": "CCn1c(=S)[nH]c2cc(C(=O)OC)ccc2c1=O", "manual score": 0.5}
{"smiles": "CC(C)CC(=O)Nc1ccccc1-c1nnn(CC(=O)N2CCc3ccccc3C2)n1", "manual score": 0}
{"smiles": "O=C(CSCCO)Nc1ccccc1", "manual score": 0}
{"smiles": "CCOC(=O)c1c(C)[nH]c2c1cc(O)c1ccccc12", "manual score": 0}
{"smiles": "Cc1cccc2cc(/C=C3\\N=C(c4ccccc4)OC3=O)c(N3CCOCC3)nc12", "manual score": 3}
{"smiles": "COc1ccc(C(=O)N/N=C/c2ccc3cccc(OCc4ccccc4)c3n2)cc1", "manual score": 0}
{"smiles": "CCOc1ccc(-c2nc(-c3ccc(OC)c(OC)c3)no2)cc1OCC", "manual score": 0}
{"smiles": "S=C(Nc1ccc(Cl)cc1Cl)Nc1ccccc1Oc1ccccc1", "manual score": 0}
{"smiles": "Fc1cc(Br)ccc1NC(=S)NCCc1ccccc1", "manual score": 0}
{"smiles": "O=C(NNC(=O)c1cccnc1SCc1cccc([N+](=O)[O-])c1)c1ccccn1", "manual score": 0}
{"smiles": "CC(C)C(=O)Nc1cccc(NC(=O)c2cc3ccccc3o2)c1", "manual score": 0}
{"smiles": "COC(=O)C1=C(C)NC(=O)/C1=C\\c1ccco1", "manual score": 0}
{"smiles": "CN=C(C)C1=C(O)C(C(=O)OC)C(C)(C)CC1=O", "note": "(stereo not drawn)", "manual score": 0}
{"smiles": "Cc1ccc2nsnc2c1S(=O)(=O)Nc1cccc2nsnc12", "manual score": "1 (active)"}
{"smiles": "CCN(CC)CCCNC(=O)c1cc(-c2ccc(Cl)c(Cl)c2)on1", "manual score": "-1 (active)"}
{"smiles": "COc1ccc(CO/N=C/c2c(C)[nH]c(=O)[nH]c2=O)cc1", "manual score": 0}
{"smiles": "O=C(C1CCCN1S(=O)(=O)c1cccc2cccnc12)N1CCc2ccccc21", "note": "(stereo not drawn)", "manual score": 0}
{"smiles": "COc1ccc(-n2ncc3c(NCc4cccs4)ncnc32)cc1", "manual score": 0}
{"smiles": "Cc1cnc(NC(=O)CSc2nc3ccccc3c(=O)[nH]2)s1", "manual score": 0}
{"smiles": "COc1cc(NC(=O)CSc2nccc(C)n2)c(C)cc1[N+](=O)[O-]", "manual score": 0}
{"smiles": "COc1ccc2cc(C(=O)NCC(=O)O)sc(=O)c2c1OC", "manual score": 0}
{"smiles": "COc1c2occc2c(OC)c2c(=O)cc(C(F)(F)F)oc12", "manual score": 0}
{"smiles": "Cc1occc1C(=O)Nc1cccc(C(F)(F)F)c1", "manual score": 0}
{"smiles": "O=C(c1ccccc1Oc1ccccc1)N1CCN(c2ccccc2)CC1", "manual score": "-1 (active)"}
{"smiles": "CCCCn1c(SCC(=O)NCc2ccco2)nc2ccccc2c1=O", "manual score": 0.5}
{"smiles": "CCCCOc1ccc(C(=O)OC2CC(C)N(C)CC2C)cc1", "note": "(stereo not drawn)", "manual score": "-1 (active)"}
{"smiles": "Clc1ccccc1-c1nnc2sc(CCc3ccccc3)nn12", "manual score": 0}
{"smiles": "CC1CCN(c2ccc(NC(=S)NC(=O)c3ccco3)cc2)CC1", "manual score": 0}
{"smiles": "CC(C)Cn1cnc2c(c(-c3ccccc3)c(-c3ccccc3)n2Cc2ccco2)c1=N", "manual score": "-1 (active)"}
{"smiles": "CCOC(=O)c1c(NC(=O)CSc2nnc(Cc3csc(N)n3)n2C)sc(C)c1C", "manual score": "-1 (active)"}
{"smiles": "O=C(CC(=O)c1ccccc1O)c1cccc(F)c1", "manual score": "1 (active)"}
{"smiles": "COc1cc(C)ccc1OCCOc1cc(C)ccc1Cl", "manual score": 0}
{"smiles": "Cc1ccc(C2CC2c2n[nH]c(=S)n2-c2ccc(Cl)cc2)cc1", "note": "(stereo not drawn)", "manual score": 0}
{"smiles": "CCCCN(Cc1ccccc1)S(=O)(=O)c1ccc2[nH]c(=O)oc2c1", "manual score": 0}
{"smiles": "COc1ccc(C(=O)NC(=S)NCCO)cc1Br", "manual score": "1 (active)"}
{"smiles": "CCOc1cc(-c2noc(-c3cccnc3)n2)ccc1OC", "manual score": 0}
{"smiles": "CC(C)Oc1cccc(C(=O)NC(=S)Nc2ccccc2)c1", "manual score": 0}
{"smiles": "Cc1ccc(NC(=S)NNc2ncc(C(F)(F)F)cc2Cl)c(C)c1", "manual score": 0}
{"smiles": "CC(C)(C)C1CCC2(CC1)Nc1cccc3cccc(c13)N2", "manual score": 0}
{"smiles": "S=c1nc(-c2ccc(Br)cc2)oc2c1CCCC2", "manual score": "1 (active)"}
{"smiles": "COc1ccc(NC(=S)NC(NC(=O)/C=C/c2ccccc2)C(Cl)(Cl)Cl)cc1", "note": "(stereo not drawn)", "manual score": "1 (active)"}
{"smiles": "N=c1n(CCN2CCCCC2)c2ccccc2n1CC(O)COc1ccccc1", "note": "(stereo not drawn)", "manual score": "-1 (active)"}
{"smiles": "O=C(NC(=S)N(Cc1ccccc1)Cc1ccccc1)c1ccccc1F", "manual score": "1 (active)"}
{"smiles": "Cc1ccc(N=C2CCCN2Cc2ccccc2)c(C#N)c1", "manual score": "-1 (active)"}
{"smiles": "CCOc1ccc(-c2nnc(NC(=O)c3ccc(OCC(C)C)c(OC)c3)o2)cc1", "manual score": "1 (active)"}
{"smiles": "Cc1c(NC(=S)NC(NC(=O)CC(C)C)C(Cl)(Cl)Cl)c(=O)n(-c2ccccc2)n1C", "note": "(stereo not drawn)", "manual score": 0}
{"smiles": "CC(=O)c1cccc(NC(=O)C2CCCN2S(=O)(=O)c2cccc3cccnc23)c1", "note": "(stereo not drawn)", "manual score": 0}
{"smiles": "CC1CC(=S)Nc2ccccc2N1Cc1ccccc1", "note": "(stereo not drawn)", "manual score": 0}
{"smiles": "CCc1cc(-c2n[nH]c(C)c2-c2nc3ccccc3n2C)c(O)c(CN2CCN(C)CC2)c1O", "manual score": "-1 (active)"}
{"smiles": "CCOC(=O)/C(=C\\C=C1/Sc2cc(OCC)c(OCC)cc2N1CC)C(C)=O", "manual score": 3}
{"smiles": "O=c1cc(Cn2ccnc2)c2cc3c(cc2o1)CCC3", "manual score": 0}
{"smiles": "CCC(C)NC(=O)c1ccccc1NC(=O)Nc1ccccc1", "note": "(stereo not drawn)", "manual score": 0}
{"smiles": "Cc1ccc(/C=N/Nc2nc(Cl)c(Cl)cc2Cl)s1", "manual score": 0}
{"smiles": "O=c1c2c(nc3c(-c4cccc(Br)c4)c[nH]n13)CCCC2", "manual score": 0}
{"smiles": "COc1ccc2cc(Br)ccc2c1CC(=O)NC1CC(C)(C)NC(C)(C)C1", "manual score": 0}
{"smiles": "N=c1c2c(-c3ccccc3)c(-c3ccccc3)n(Cc3ccccc3)c2ncn1CCCO", "manual score": "-1 (active)"}
{"smiles": "CC(C)n1c(=S)[nH]c2ccccc2c1=O", "manual score": "1 (active)"}
{"smiles": "S=c1[nH]nc(-c2cc3c(s2)-c2ccccc2CC3)o1", "manual score": "1 (active)"}
{"smiles": "O=C(NCc1ccccc1)c1ccc2c(=O)n(CCCN3CCCC3=O)c(=S)[nH]c2c1", "manual score": 0}
{"smiles": "COCCn1c(=S)[nH]c2cc(C(=O)N3CCN(c4ccc(F)cc4)CC3)ccc2c1=O", "manual score": 0}
{"smiles": "O=C(Nc1ccc(Br)cc1)C1CCC(=O)N1Cc1ccccc1Cl", "note": "(stereo not drawn)", "manual score": 0}
{"smiles": "O=C(COc1ccc2ccccc2c1CN1CCOCC1)N1CCc2ccccc21", "manual score": "-1 (active)"}
{"smiles": "Cc1ccc(/C=N/n2c(COc3ccccc3)n[nH]c2=S)s1", "manual score": 0}
{"smiles": "c1ccc(-c2nnc3n2NC(c2ccc4c(c2)OCO4)S3)cc1", "note": "(stereo not drawn)", "manual score": "1 (active)"}
{"smiles": "CCOc1ccccc1C1CC(=O)NC(SCC)=C1C#N", "note": "(stereo not drawn)", "manual score": 0}
{"smiles": "CCOc1ccc2nc(NC(=O)C(CC)Sc3nc(C)cc(=O)[nH]3)sc2c1", "note": "(stereo not drawn)", "manual score": 0}
{"smiles": "CCCN1C(=O)/C(=C/c2ccc(C)s2)NC1=S", "manual score": "1 (active)"}
{"smiles": "Cc1ccccc1-c1nc(CN2CCC(C(=O)NCc3ccco3)CC2)c(C)o1", "manual score": "-1 (active)"}
